Consider 16 compounds from PubChem BioAssay (NCATS).

A number with no mark means an inactive call. Inconclusive results are not listed. Activity calls are given as the source filed them. Unless noted, calls come from the whole dose curve; as a rule, active = well fitted cell-killing curve with a large enough effect; inconclusive = small, poorly fitted or top-dose-only effect; inactive = flat fitted curve, though single readings scatter. A value given as a limit tells only on which side of the number the result lay.

Experiment [1] in a line: Cell Viability - BJ (AID 421; calls by dose curve;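 note: potency is the fitted concentration of half-maximal effect; cells exposed to compound for 40 hours at 37 °C before readout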). The settings on record: BJ fibroblast viability, qHTS. A digest of the protocol: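 Cytotoxicity in human BJ foreskin fibroblasts is scored as loss of cellular ATP after a 40-hour exposure, measured by luciferase luminescence. Controls are DMSO and 100 uM tamoxifen.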
(In general: qHTS replaces the single test concentration by a dilution series.)

A short description of experiment [2]: Cell Viability - Jurkat (AID 426;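 active = dose-dependent loss of cell ATP signal giving a full or clear fitted curve, ranked by lower potency value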; note: potency is the fitted concentration of half-maximal effect). The settings on record: qHTS. In short, it runs like this: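 Jurkat (clone E6-1, human T-cell leukemia) cells, 5000/well in complete medium, were exposed to compound for 40 hr at 37 °C. Viability was read as intracellular ATP by CellTiter-Glo luminescence; AC50 came from Hill fits of concentration-response data.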
A short description of experiment [3]: Cell Viability - Hek293 (AID 427;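 active = compounds whose dose-response curve shows a full or clear partial loss of cell viability, called from curve shape rather than a numeric limit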;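 note: potency is the fitted concentration of half-maximal effect; cells exposed to compound for 40 hours at 37 °C before reading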). The settings on record: qHTS. A digest of the protocol:
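qHTS, human embryonic kidney (adenovirus-transformed) cells; 40 hr cpd, 37 °C; CellTiter-Glo ATP luminescence. Norm: DMSO = 0, 100 uM tamoxifen = 100% inhibition. Hill-fit AC50.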

A short description of experiment [4]: Cell Viability - MRC5 (AID 434; calls by dose curve;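 note: potency is the fitted concentration of half-maximal effect; potency reflects cytotoxicity seen as loss of intracellular ATP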). The settings on record: MRC5 lung fibroblast viability, qHTS. A digest of the protocol: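 MRC5 normal human lung fibroblasts (1500/well) were treated with compounds for 40 hr at 37 °C in complete medium, and viable cells were measured as intracellular ATP by CellTiter-Glo luminescence. AC50 came from Hill fits, normalized to DMSO and 100 uM tamoxifen.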

Experiment [5] in a line: Cell Viability - SK-N-SH (AID 435; calls by dose curve;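 note: potency is the fitted concentration of half-maximal effect; compound exposure lasted 40 h at 37 °C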). The settings on record: SK-N-SH neuroblastoma cell viability qHTS. In short, it runs like this: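 Cells seeded at 1500 per well and incubated 5 hr at 37 °C. Compound added, then 40 hr at 37 °C. CellTiter-Glo added, 20 min at room temperature, luminescence read.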
Experiment [6] is described as follows: Cell Viability - N2a (AID 540).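 For activity change, negative = cytotoxicity: plate controls were DMSO alone for no effect and tamoxifen control for full effect.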 Note: nearly all actives have a fitted effect of over 45% in size. Note: potency is the fitted concentration of half-maximal effect. The settings on record: N2a mouse neuroblastoma cell viability; activity change, negative = cytotoxicity: at 92.2 µM (top of the series). In short, it runs like this:
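Mouse neuroblastoma N2a cells (1500/well) were preincubated 5 hr at 37 °C, then exposed to compounds for 40 hr at 37 °C in complete medium. Viability was read as intracellular ATP by CellTiter-Glo luminescence; AC50 from Hill fits.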

The nature of experiment [7]: Cell Viability - NIH 3T3 (AID 541).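 For activity change, negative = cytotoxicity: plate controls were DMSO alone for no effect and tamoxifen positive control for full effect.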 Note: nearly all actives have a fitted effect of over 25% in size. Note: potency is the fitted concentration of half-maximal effect. The settings on record: NIH 3T3 cell viability, qHTS; activity change, negative = cytotoxicity: at 92.2 µM (top of the series). A digest of the protocol: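 NIH 3T3 mouse embryo fibroblasts (1000 cells/well) were plated in complete medium and treated with compound for 40 hr at 37 °C. Viability was read as intracellular ATP by CellTiter-Glo luminescence; AC50 values came from Hill-equation fits of concentration-response data.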

The nature of experiment [8]: Cell Viability - H-4-II-E (AID 543). Note: nearly all actives have a fitted effect of over 35% in size. Note: potency is the fitted concentration of half-maximal effect. In short, it runs like this: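 Rat hepatoma H-4-II-E cells (1500/well) were plated, incubated 5 hr at 37 °C, then exposed to compounds for 40 hr at 37 °C. Cellular ATP was read by CellTiter-Glo luminescence; AC50 came from Hill-equation fits of concentration-response data.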
Experiment [9] can be described thus: Cell Viability - SH-SY5Y (AID 544). Note: nearly all actives have a fitted effect of over 55% in size. Note: potency is the fitted concentration of half-maximal effect. A digest of the protocol: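 Human neuroblastoma SH-SY5Y cells (1500/well) in complete medium were exposed to compounds for 40 hr at 37 °C; intracellular ATP was then quantified by CellTiter-Glo luminescence after 20 min at room temperature. AC50 came from Hill-equation concentration-response fits.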
Experiment [10] in a line: Cell Viability - Renal Proximal Tubule (AID 545).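 For activity change, negative = cytotoxicity: 0% = DMSO only and -100% = 100 µM tamoxifen.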 Note: nearly all actives have a fitted effect of over 40% in size. Note: potency is the fitted concentration of half-maximal effect. The settings on record: renal proximal tubule cells viability; activity change, negative = cytotoxicity: at 91.7 µM (top of the series). In short, it runs like this:
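Cytotoxicity is scored as a concentration-dependent drop in cellular ATP in primary rat renal proximal tubule cells exposed for 40 hr. AC50 derives from Hill modelling.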

Experiment [11] is described as follows: Cell Viability - Mesenchymal (AID 546).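 For activity change, negative = cytotoxicity: 0% = DMSO only and -100% = 100 µM tamoxifen.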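 Note: cells exposed to compound for 40 hours before reading.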 Note: potency is the fitted concentration of half-maximal effect. In short, it runs like this:
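Normal human renal glomerulus-derived kidney mesenchymal cells, 1000 per well in complete medium, were treated with compounds for 40 hr at 37 °C. Viability was read as intracellular ATP by CellTiter-Glo luminescence; AC50 values came from Hill-equation fits of qHTS concentration-response data.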

For experiment [12], the target named is Mitogen-activated protein kinase 10 (Mus musculus) (UniProt Q61831). Kind of experiment: JNK3 AlphaScreen Assay (AID 530; active = well fitted curve in either direction with a large enough effect, not every such curve was filed as active;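 note: kinase came from lysate of stimulated human HepG2 cells; signal reports phosphorylation of biotinylated GST-cJun 1-79 at Ser73 with 10 µM ATP; % is set by controls: 0 for no effect and ±100 for the full control effect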). A digest of the protocol: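 JNK3 came from HepG2 lysates pre-activated with IL-1beta and TNF-alpha and phosphorylated biotinylated GST-cJun (1-79) at 10 uM ATP, pH 7.6, room temperature. Compounds were titrated. AlphaScreen signal used anti-phospho-cJun (Ser73) antibody.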
In general terms: Alpha assays give light when donor and acceptor beads are brought close together.

The target of experiment [13] is Glucocorticoid receptor (Homo sapiens) (UniProt P04150). Kind of experiment: GR-GFP Redistribution (AID 450;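 active = compounds whose dose series gives a full or clear partial fitted curve of increased nuclear translocation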; note: potency is the fitted concentration of half-maximal effect). The settings on record: U2OS GR-GFP nuclear translocation, laser cytometry, 2 h.
Experiment [14] has the same target. Nature of the experiment: GR-EFC Redistribution (AID 451; calls by dose curve; note: potency is the fitted concentration of half-maximal effect). The settings on record: CHO-K1 GR-EFC translocation, beta-gal luminescence, 2 h. A digest of the protocol: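 CHO-K1 cells stably expressing nuclear-localized β-gal enzyme acceptor and GR fused C-terminally to the enzyme donor fragment; ligand-driven nuclear translocation restores β-gal by complementation. Compounds titrated up to 46 uM final, 2 h at 37 °C; luminescence read.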

Experiment [15] has as its target 3',5'-cyclic-AMP phosphodiesterase 4B (Homo sapiens) (UniProt Q07343). Kind of experiment: qHTS Assay for Inhibitors of PDE-IV (AID 607; active = well fitted activation curve with a large enough effect in the main read-out, with a control signal flat, not every such curve was filed as active; note: potency is the fitted concentration of half-maximal effect). A digest of the protocol:
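The readout is membrane depolarisation from a cAMP-sensing CNG channel, detected with a potential dye at ex 535/em 590. Cells were HEK293-derived (endogenous PDE-IV) at 1000 cells/well, titrated up to 22.9 uM final.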

Experiment [16] can be described thus: NFAT Signaling Pathway (AID 444; active = well fitted curve in either direction with a large enough effect, not every such curve was filed as active;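 note: carbachol stimulus at about its EC50 of 1 µM final; % is set by controls: 0 for no effect and ±100 for the full control effect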). The settings on record: Jurkat NFAT-bla M1, carbachol, beta-lactamase ratio, 5 h; at 38 µM (top of the series) unless noted. A digest of the protocol: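 Jurkat cells carrying an NFAT-driven β-lactamase reporter and co-transfected muscarinic M1 receptor were treated with compound plus carbachol (1 uM final, an EC50 level) for 5 h at 37 °C. CCF4 loading followed for 1 h at RT; 460/530 nm ratio gave %activity.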

Experiment [17] can be described thus: Stat Signaling Pathway (AID 446; active = well fitted curve in either direction with a large enough effect, not every such curve was filed as active;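 note: ME-180 cervical cancer cells given 40 pM IL-6 alongside compound; SIE-controlled beta-lactamase reporter measured as 460/530 nm FRET emission ratio; % is set by controls: 0 for no effect and ±100 for the full control effect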). The settings on record: ME-180 SIE beta-lactamase reporter, IL-6 stimulated, 5 h; at 38 µM (top of the series) unless noted. In short, it runs like this: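 Screening format detects activators and inhibitors alike: ME-180 SIE-bla cells stimulated at 40 pM IL-6 for 5 hrs with compound, then dual-emission beta-lactamase read at 405 nm excitation.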

3',5'-cyclic-AMP phosphodiesterase 4B (Homo sapiens), sequence (Q07343 whole entry, looked up): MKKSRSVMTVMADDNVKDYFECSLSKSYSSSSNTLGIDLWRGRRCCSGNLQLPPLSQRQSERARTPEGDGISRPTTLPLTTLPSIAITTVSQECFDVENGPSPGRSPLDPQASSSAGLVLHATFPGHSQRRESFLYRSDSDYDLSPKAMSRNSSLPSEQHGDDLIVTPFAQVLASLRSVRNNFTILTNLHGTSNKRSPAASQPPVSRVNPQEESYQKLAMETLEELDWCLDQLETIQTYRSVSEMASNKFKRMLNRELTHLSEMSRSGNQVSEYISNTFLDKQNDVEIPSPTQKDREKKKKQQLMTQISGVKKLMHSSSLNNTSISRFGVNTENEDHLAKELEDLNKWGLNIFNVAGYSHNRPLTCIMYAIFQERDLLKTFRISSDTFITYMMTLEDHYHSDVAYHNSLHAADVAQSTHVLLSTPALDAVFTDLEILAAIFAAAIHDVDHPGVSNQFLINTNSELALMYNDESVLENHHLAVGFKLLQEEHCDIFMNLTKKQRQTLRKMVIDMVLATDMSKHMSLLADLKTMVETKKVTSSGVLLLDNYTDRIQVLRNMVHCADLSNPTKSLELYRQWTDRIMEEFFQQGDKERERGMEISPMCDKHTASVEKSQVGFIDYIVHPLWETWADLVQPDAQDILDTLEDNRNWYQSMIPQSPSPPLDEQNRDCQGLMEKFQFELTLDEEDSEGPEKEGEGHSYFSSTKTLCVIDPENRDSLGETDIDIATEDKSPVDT
Glucocorticoid receptor (Homo sapiens), sequence (P04150 whole entry, looked up, the tested form may be a part): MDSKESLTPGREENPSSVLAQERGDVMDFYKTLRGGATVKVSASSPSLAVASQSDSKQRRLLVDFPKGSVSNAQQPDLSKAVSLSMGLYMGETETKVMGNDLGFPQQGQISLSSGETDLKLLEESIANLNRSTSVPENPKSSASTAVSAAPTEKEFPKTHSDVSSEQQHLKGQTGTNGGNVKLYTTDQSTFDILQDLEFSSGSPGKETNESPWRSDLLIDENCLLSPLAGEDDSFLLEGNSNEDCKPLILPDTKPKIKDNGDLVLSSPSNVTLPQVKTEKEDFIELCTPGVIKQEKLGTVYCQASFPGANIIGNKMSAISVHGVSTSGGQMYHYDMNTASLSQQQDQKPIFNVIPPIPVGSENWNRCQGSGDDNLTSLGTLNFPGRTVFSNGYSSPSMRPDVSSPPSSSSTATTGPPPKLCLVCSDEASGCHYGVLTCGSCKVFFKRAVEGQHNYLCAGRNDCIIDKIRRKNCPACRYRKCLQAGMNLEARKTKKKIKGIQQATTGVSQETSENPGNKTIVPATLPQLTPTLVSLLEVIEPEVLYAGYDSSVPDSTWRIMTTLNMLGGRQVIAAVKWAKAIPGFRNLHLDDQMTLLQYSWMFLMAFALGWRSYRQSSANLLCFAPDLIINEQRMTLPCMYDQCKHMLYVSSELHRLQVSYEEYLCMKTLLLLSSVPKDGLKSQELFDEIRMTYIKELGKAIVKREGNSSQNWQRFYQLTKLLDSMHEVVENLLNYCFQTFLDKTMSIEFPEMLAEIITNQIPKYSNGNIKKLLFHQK

As to `O=Cc1ccco1`, the Potency in experiment [1], in [2], in [3], in experiment [4] and in experiment [5] was more than 92 µM in each case. Also, the Potency result in experiment [6], in experiment [7], in experiment [8], in experiment [9], in experiment [10] and in experiment [11] was “inactive” each time.

Take `COc1ccc2c(c1OC)C(=O)OC2C1c2cc3c(cc2CCN1C)OCO3` (centres undefined): the Potency in [1], in [2], in [3], in [4] and in [5] was more than 92 µM throughout. Also, the compound was classed as inactive in experiment [12]. Also, the Potency result in experiment [6], in [7], in experiment [8], in [9], in [10] and in experiment [11] was “inactive” each time.

As to `O=c1ccc2[nH]cc(C3=CCNCC3)c2[nH]1`, the Potency in experiment [13] and in experiment [14] was more than 46 µM in each case. Also, the result in experiment [12] was inactive. For the same compound, the Potency entry in [15] was “inactive”.

With `COC1=CC(=O)O[C@@H](/C=C/c2ccccc2)C1`, the Potency in experiment [1], in experiment [2], in [3], in experiment [4] and in experiment [5] was more than 92 µM in each case. Moreover, the call in experiment [12] was inactive. In addition, the Potency entry in [6], in experiment [7], in experiment [9], in experiment [10] and in experiment [11] was “inactive” throughout.

Take `CCCCCl`: the Potency in experiment [1], in [2], in experiment [3], in experiment [4] and in [5] was more than 92 µM each time. Besides, the call in experiment [12] was inactive. In addition, the Potency result in experiment [6], in experiment [7], in experiment [8], in experiment [9], in experiment [10] and in experiment [11] was “inactive” each time.

With `N[C@@H](Cn1oc(=O)[nH]c1=O)C(=O)O`, in experiment [14], the Potency is more than 46 µM. Moreover, the result in experiment [12] was inactive.

As for `CCCn1c(=O)c2[nH]c(C3CCCC3)nc2n(CCCOC(=O)c2ccc(S(=O)(=O)F)cc2)c1=O`, the activity change, negative = inhibition in experiment [16] is -34.5%. In addition, the activity, negative = inhibition in [17] is -25.7%. The Potency in experiment [14] is more than 46 µM; in [15] it was 1.26 µM (active).

`[Cl-].[Cl-].[Hg+2]`: the Potency in experiment [1] is 29.4 µM (active); in [2], 25.3 µM (active); in [3], 19.4 µM (active); in experiment [4], 33.4 µM (active); in experiment [5], 16 µM (active); in experiment [6], 31.6 µM (active). The Potency in [7] is 15.8 µM (active); in experiment [8], 20 µM (active); in experiment [9] it was 0.158 µM (active); in experiment [10] it was 0.316 µM (active); in [11], 12.6 µM (active). Further, the outcome in experiment [12] was inactive.

In the case of `C[C@H]1CCC[C@H](O)CCCCCc2cc(O)cc(O)c2C(=O)O1`, the Potency in experiment [1], in experiment [2] and in experiment [4] was more than 92 µM each time. The result in experiment [12] was inactive. Besides, the Potency entry in experiment [6], in [8], in [10] and in experiment [11] was “inactive” each time. Moreover, the activity change, negative = cytotoxicity in experiment [7] is -108% (active).

For the compound `CCN(CCCl)Cc1ccccc1Br`, in [16], the activity change, negative = inhibition was -24.5%. In addition, the Potency in experiment [13] and in experiment [14] was more than 46 µM throughout. For the same compound, in [12], the result was inactive. Also, the Potency result in experiment [15] was “inactive”.

For `ClCC1CO1` (centres undefined), the Potency in experiment [1], in [2], in experiment [3], in experiment [4] and in experiment [5] was more than 92 µM each time. Further, the compound was called inactive in experiment [12]. Also, the Potency entry in [6], in [7], in experiment [8], in experiment [9], in experiment [10] and in experiment [11] was “inactive” in each case.

Consider `ClC(Cl)(Cl)Cl`, for which the Potency in experiment [1], in experiment [2], in experiment [3], in experiment [4] and in [5] was more than 92 µM throughout. Further, the result in [12] was inactive. Further, the Potency result in [6], in experiment [7], in experiment [8], in experiment [9], in experiment [10] and in [11] was “inactive” each time.

On to `CC(C)CCON=O`, for which the Potency in [1], in [2], in experiment [3], in experiment [4] and in experiment [5] was more than 92 µM in each case. For the same compound, in [12], the call was inactive. The Potency result in experiment [6], in experiment [7], in [8], in experiment [9], in [10] and in experiment [11] was “inactive” in each case.

In the case of `Cc1cc(C)cc(C(=O)OC2C[C@H]3CC[C@@H](C2)N3C)c1` (some centres undefined), the Potency in [14] was more than 46 µM. In addition, the result in experiment [12] was inactive.

For the compound `O=C(O)C(Cl)(Cl)Cl`, the Potency in experiment [1], in [2], in experiment [3], in experiment [4] and in experiment [5] was more than 92 µM in each case. In addition, in [12], the outcome was inactive. Also, the Potency entry in experiment [6], in experiment [7], in [8], in [9], in experiment [10] and in [11] was “inactive” each time.

On to `Clc1ccccc1Cl`, for which the Potency in experiment [1], in [2], in experiment [3], in [4] and in [5] was more than 92 µM throughout. The outcome in experiment [12] was inactive. The Potency result in experiment [6], in experiment [7], in [8], in [9], in experiment [10] and in experiment [11] was “inactive” each time.
